p53ts 39C tox: cytotoxicity in p53ts cells at nonpermissive temperature | H1299-p53A138V viability at 39C, ATP luminescence, 24 h | Potency, µM (highest dose often 46.1 µM), for the others: at the highest dose activity change, negative = cell killing, hits mostly cytotoxic | hit rate 1.5% among 130,000 | AID 902; note: % is set by controls: 0 for no effect and ±100 for the full control effect; nearly all actives have a fitted effect of over 55% in size
p53ts 32C tox: kills p53ts cells at the permissive temperature; hit rate 0.93% among 130,000; H1299-p53A138V at 32C, ATP luminescence viability, 24 h; Potency, µM (highest dose often 46.1 µM), without a hit: at the highest dose activity change, negative = cytotoxicity, most hits filed as cytotoxic;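 note: 0% = DMSO and -100% = full killing by reference compound; nearly all actives have a fitted effect of over 55% in size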
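Cells: H1299 p53ts (A138V), 600/well, pre-incubated 16–30 h at 37C. Cpd up to 46 uM, 24 h, 32C. Readout: ATPlite luminescence, 20 min RT. Normalization: DMSO vs tamoxifen 100 uM. AC50 by Hill equation.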
Imprint erasure: induces erasure of genomic imprints in mouse ES cells; mouse ES Peg3-LacZ reporter, beta-gal luminescence, 40 h; hit rate 0.02% among 110,000; Potency, µM (series often up to 60.7 µM), inactives show top-dose activity change, positive = activation, hits mostly activators; AID 1948
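Gelatin-coated wells received 300 freshly trypsinized female ES cells with a Peg3LacZ-Neo reporter on the maternal allele, then incubated 40 hours at 37C. BetaGlo was added for 5 minutes at room temperature before a single luminescence read.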
* hit, by the source's call; ? = inconclusive; · = no result shown; [ ] = another dose, or the depositor's remark. Sampled rows, rich in hits. Any-hit rate of the full collection: about 1.6%. Calls come from the whole dose curve; as a rule, active = well fitted curve in the direction sought with a large enough effect; inconclusive = small, poorly fitted or top-dose-only effect, or another doubt; inactive = no such curve, though single readings can be large; an effect the other way counts as inactive or inconclusive. Potency is the fitted concentration of half-maximal effect.

SMILES	p53ts 39C tox	p53ts 32C tox	Imprint erasure
Cc1ccc(C)n1-c1c(C(=O)NCC(C)c2ccccc2)sc2ncccc12 (configuration not stated)	-9.3%	9.6%	-15.3%[10.9 µM]
Cc1cccc(N(CC(=O)NCCSCc2ccccc2)S(=O)(=O)c2ccccc2)c1C	-7.3%	-1.5%	-18.1%[10.9 µM]
CCCCC(CC)CO (configuration not stated)	0.1%	-4.1%[1.84 µM]	8.2%
COc1cccc(-c2ccc3ncnc(NC4CC4)c3c2)c1	-18.6%	-19.8%	-16.3%
CCCCn1c(CN2CCOCC2)nc2c1c(=O)n(C)c(=O)n2C	3.98µM*	?	-37.3%
O=S(=O)(Nc1cccc(-c2ccc(N3CCCCC3)nn2)c1)c1cccc(F)c1	?	10µM*	-15.6%[10.9 µM]
COc1ccc(-c2noc(CSc3nnc(-c4ccncc4)n3-c3cccc(C)c3)n2)cc1OC	-19.3%	-4.8%	-7.6%[10.9 µM]
CC1=C(/C=C/C(C)=C/C=C/C(C)=C/C(=O)Nc2ccc(O)cc2)C(C)(C)CCC1	15.8µM*	?	-19.0%
Cc1occc1C(=O)Nc1ccc2c(c1)CCC2	?	?	-87.0%
Cc1c(C(=O)NCc2ccc(F)cc2)sc2nc(-c3ccc(F)cc3)cn12	-3.0%	-5.4%	5.3%[10.9 µM]
Cc1cnc(NC(=O)COc2ccccc2Cl)s1	5.01µM*	3.98µM*	-82.8%
COc1ccc(C(C)=O)cc1COC(=O)c1c(C)noc1C	-12.3%	-2.0%	-13.4%
CCc1nnc2c(NCc3cccc(OC)c3)nc3ccccc3n12	6.3%	-0.2%	-7.4%[10.9 µM]
CCOc1ncccc1C(=O)OCC(=O)c1cc(C)n(Cc2ccco2)c1C	-18.0%	12.6µM*	-48.9%
COc1ccc(OC)c(-c2cc(C(=O)N3CCN(c4ncccn4)CC3)c3ccccc3n2)c1	-13.2%	-19.8%	-17.7%
COc1ccc(NC(=O)Nc2nnc(C)s2)cc1	?	-8.2%	-13.9%[10.9 µM]
COc1ccc(CC[N@+]2(C)COc3cc4oc(=O)cc(C)c4cc3C2)cc1OC	-0.5%[9.22 µM]	1.2%[9.22 µM]	-6.1%[10.9 µM]
COc1cccc(-c2cc(=O)c3ccccc3o2)c1N	5.01µM*	7.94µM*	-67.4%
Clc1ccccc1-c1nc(-n2ccnc2)c2ccccc2n1	74.4%	13.7%	-20.4%
CC(C)Oc1cccc(C(=O)Nc2ccc3oc(-c4cccc(Cl)c4)nc3c2)c1	-19.4%	-8.2%	-9.0%[10.9 µM]
COc1ccc(-n2c(SCc3ccccc3F)nc3c([nH]c4ccccc43)c2=O)cc1OC	?	5.2%	-9.9%[10.9 µM]
Cc1nc2ccc(S(=O)(=O)CCC(=O)Nc3ccc(F)cc3C)cc2s1	-12.0%	13.6%	-21.0%[10.9 µM]
CCOc1ccc(CCNC(=O)CCCc2cc(-c3ccc(OCC)cc3)on2)cc1	-4.6%	-2.8%	26.5%[10.9 µM]
CCNc1ncc2nc(-c3ccc(OC)cc3)c(=O)n(Cc3cccc(OC)c3)c2n1	-5.3%	-7.1%	·
Fc1ccc(Cc2cn3cc(-c4ccc(F)cc4)nc3s2)cc1	7.94µM*	?	-13.4%[10.9 µM]
SMILES	p53ts 39C tox	p53ts 32C tox	Imprint erasure
CC(C)OC(=O)C[C@H](NC(=O)OC(C)(C)C)c1ccccc1	4.6%[9.22 µM]	4.5%[9.22 µM]	·
COc1cccc(-c2nccc(NCc3ccccc3)n2)c1	12.6µM*	20µM*	-13.4%
CCCCC(=O)Oc1ccc2oc(-c3ccc(OC)cc3)cc(=O)c2c1	6.31µM*	?	-34.5%[10.9 µM]
c1ccc2sc(-c3ccc4c(c3)OCO4)nc2c1	7.94µM*	15.8µM*	-93.7%
CCCn1c(-c2ccc(F)cc2)nc2c(NCCN(CC)CC)nc(C)nc21	-14.0%	-10.9%	-3.7%
COc1cc2oc(-c3ccccc3)cc(=O)c2cc1OC	-15.4%	-15.6%	-17.1%
CCC(C)Sc1c(C(C)C)cnc2c1c(=O)n(C)c(=O)n2C (configuration not stated)	-10.3%	-3.4%	-2.7%[10.9 µM]
CCOc1ccccc1NC(=O)c1cc2c(=O)n(Cc3cccnc3)ccc2nc1C	-14.6%	-3.6%	-3.6%[10.9 µM]
Cc1ccc(C(C)C)n1C(=O)OC(C)(C)C	2.5%[9.22 µM]	1.3%[9.22 µM]	·
C=C1C(=O)C=C2CN(C(=O)c3ccccc3)[C@@](Cc3ccc(F)cc3)(C(=O)OC)[C@@H]12	3.16µM*	3.16µM*	-34.5%
O=C(Nc1ccc(NC(=O)c2ccco2)nc1)c1cccnc1	12.6µM*	10µM*	-46.5%
Fc1ccc(Nc2nc(SCc3cccc(F)c3)nc3ccccc23)cc1	?	12.0%	10.2%[10.9 µM]
CC(=O)N1CC[C@@H]2CC(=O)CC[C@@H]21	·	·	-1.4%[97.3 µM]
CCOc1ccccc1NC(=O)NCc1noc2ccc(C)cc12	-12.0%	-4.5%	-13.6%[10.9 µM]
CC1CCN(c2ccc(-c3nc(-c4ccccc4)no3)cc2[N+](=O)[O-])CC1	22.4µM*	16.8%	-13.7%[10.9 µM]

From PubChem BioAssay
